Assay results as given in PubChem BioAssay (NCI).
Compounds without any hit were thinned out: in the full panel of roughly 79,000, 15% have a hit. The source made the active and inactive calls. Rule as the data show it: active = growth inhibition above about 70%; inactive = the rest.

Assays:
[1] = NCI Yeast Anticancer Drug Screen. Data for the wt2 strain (AID 169);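 also: 0% = growth of vehicle-treated yeast cultures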; conditions: S. cerevisiae wt2 strain growth inhibition, stronger effect = higher value
How it was run: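 Against vehicle-treated controls, the growth of yeast exposed to each compound was compared, and the inhibition was recorded.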

[2] = NCI Yeast Anticancer Drug Screen. Data for the mlh1 strain (AID 171);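 also: 0% = growth of vehicle-treated control cultures of the same strain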; conditions: S. cerevisiae mlh1 strain growth inhibition, stronger effect = higher value
How it was run: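 Measured: yeast growth. Reference: vehicle-treated controls. Organism: strain with a defined alteration affecting DNA damage repair or cell cycle control, treated with compound.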

[3] = NCI Yeast Anticancer Drug Screen. Data for the sgs1 strain (AID 173);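 also: 0% = growth of vehicle-only control cultures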; conditions: S. cerevisiae sgs1 mutant, stronger effect = higher value
How it was run: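 Each compound was added to cultures of the altered yeast strain. Growth was recorded, and inhibition was derived by comparison with vehicle controls.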

[4] = NCI Yeast Anticancer Drug Screen. Data for the mlh1 rad18 strain (AID 175); conditions: S. cerevisiae mlh1 rad18 strain growth inhibition, stronger effect = higher value
How it was run: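 Genetically defined yeast (DNA repair-deficient) exposed to compounds; growth inhibition determined relative to vehicle.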

[5] = NCI Yeast Anticancer Drug Screen. Data for the rad18 strain (AID 177); conditions: S. cerevisiae rad18 mutant growth inhibition, stronger effect = higher value
How it was run: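 Vehicle-treated cultures served as the baseline for scoring compound-induced growth inhibition in DNA-repair-mutant yeast.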

[6] = NCI Yeast Anticancer Drug Screen. Data for the rad52 strain (AID 147);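 also: 0% = growth of vehicle-treated control cultures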; conditions: S. cerevisiae rad52 mutant growth inhibition, stronger effect = higher value
How it was run: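 The repair-mutant yeast strain was incubated with compounds, then growth was read and inhibition derived relative to vehicle.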

[7] = NCI Yeast Anticancer Drug Screen. Data for the wt1 strain (AID 149);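 also: 0% = growth of vehicle-treated wt1 cultures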; conditions: S. cerevisiae wt1 strain (SPY 50644) growth inhibition, stronger effect = higher value
How it was run: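 Yeast wt1 strain exposed to compounds; growth inhibition measured relative to vehicle-treated controls.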

[8] = NCI Yeast Anticancer Drug Screen. Data for the rad50EPP+ strain (AID 151);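 also: 0% = growth of vehicle-treated control cultures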; conditions: S. cerevisiae rad50 mutant strain, stronger effect = higher value
How it was run: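 Vehicle-normalised growth inhibition; rad50EPP+ yeast strain, altered in DNA damage repair, compound-treated.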

[9] = NCI Yeast Anticancer Drug Screen. Data for the mgt1 strain (AID 153); conditions: S. cerevisiae mgt1 mutant growth inhibition, stronger effect = higher value
How it was run: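 Vehicle-normalized growth inhibition is determined in mgt1 yeast, a strain selected for a defined alteration in DNA repair or cell cycle control.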

[10] = NCI Yeast Anticancer Drug Screen. Data for the rad50 strain (AID 155);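 also: 0% = growth of vehicle-only cultures of the same strain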; conditions: S. cerevisiae rad50 strain growth inhibition, stronger effect = higher value
How it was run: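 Yeast carrying a defined DNA repair defect were exposed to test compounds, and growth was compared with vehicle-treated controls to give percent inhibition.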

[11] = NCI Yeast Anticancer Drug Screen. Data for the mec2-1 strain (AID 157); conditions: S. cerevisiae mec2-1 strain, stronger effect = higher value
How it was run: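 Mutant yeast (mec2-1) grown with compound; growth inhibition relative to vehicle control reported.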

[12] = NCI Yeast Anticancer Drug Screen. Data for the rad14 strain (AID 159);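 also: 0% = growth of vehicle-treated control cultures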; conditions: S. cerevisiae rad14 strain growth inhibition, stronger effect = higher value
How it was run: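 Yeast cells carrying a defined DNA-repair defect were exposed to compounds, and growth inhibition was calculated relative to vehicle-treated control cultures.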

[13] = NCI Yeast Anticancer Drug Screen. Data for the sgs1 mgt1 strain (AID 161);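 also: 0% = growth of cultures given vehicle only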; conditions: S. cerevisiae sgs1 mgt1 strain, stronger effect = higher value
How it was run: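 Percent growth inhibition was derived by comparing compound-exposed mutant yeast with vehicle-exposed cultures. The strain carries alterations in DNA damage repair.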

[14] = NCI Yeast Anticancer Drug Screen. Data for the CLN2oe strain (AID 163);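 also: 0% = growth of vehicle-only control cultures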; conditions: S. cerevisiae CLN2oe strain, stronger effect = higher value
How it was run: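 Compounds are applied to yeast harbouring a defined cell-cycle control change; reduced growth compared with vehicle-treated controls gives the value.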

[15] = NCI Yeast Anticancer Drug Screen. Data for the cln2 rad14 strain (AID 165);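 also: 0% = growth equal to vehicle treated cultures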; conditions: S. cerevisiae cln2 rad14 strain, stronger effect = higher value
How it was run: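 Readout is yeast growth inhibition versus vehicle-treated controls, using a strain with cln2 and rad14 alterations exposed to compound.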

[16] = NCI Yeast Anticancer Drug Screen. Data for the bub3 strain (AID 167); conditions: S. cerevisiae bub3 mutant strain, stronger effect = higher value
How it was run: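 Compounds were applied to a genetically altered yeast strain carrying a cell-cycle control defect. Growth inhibition was scored against vehicle-treated controls.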

[17] = at 5.0 µM (retest, dose inferred, filed as 0.5)
[18] = at 50.0 µM (retest, dose inferred, filed as 5.0)

Measured: growth inhibition

CO[C@@]1([C@@H](Cl)c2ccccc2)C(=O)N(C)/C(=C\c2ccccc2)C(=O)N1C
inactive: [1]; at 1.2 µM 2% | [1]; at 3.7 µM 0% | [1]; at 11.0 µM -1% | [1]; at 33.0 µM 48% | [2]; at 1.2 µM 0% | [2]; at 3.7 µM -2% | [2]; at 11.0 µM -1% | [2]; at 33.0 µM 9% | [2]; at 100.0 µM 67% | [3]; at 1.2 µM -2% | [3]; at 3.7 µM -3% | [3]; at 11.0 µM -1% | [3]; at 33.0 µM 35% | [4]; [17] -10% | [4]; [18] 10% | [4]; at 50.0 µM 9% | [5]; at 1.2 µM 0% | [5]; at 3.7 µM 0% | [5]; at 11.0 µM -1% | [5]; at 33.0 µM 4% | [5]; at 100.0 µM 9%
active: [1]; at 100.0 µM 79% | [3]; at 100.0 µM 82%

O=C(Cc1ccccc1)NNc1nc(NNC(=O)c2ccncc2)nc(Nc2ccc(Cl)cc2)n1
active: [16]; [18] 98%
inactive: [6]; at 1.2 µM 16% | [6]; at 3.7 µM 6% | [6]; at 11.0 µM 16% | [6]; at 33.0 µM 14% | [6]; at 100.0 µM 17% | [7]; at 1.2 µM -52% | [7]; at 3.7 µM -3% | [7]; at 11.0 µM 0% | [7]; at 33.0 µM -1% | [7]; at 100.0 µM -1% | [8]; at 1.2 µM 1% | [8]; at 3.7 µM 8% | [8]; at 11.0 µM 6% | [8]; at 33.0 µM 3% | [8]; at 100.0 µM 4% | [9]; at 1.2 µM 1% | [9]; at 3.7 µM 3% | [9]; at 11.0 µM 5% | [9]; at 33.0 µM 3% | [9]; at 100.0 µM -1% | [10]; at 1.2 µM -1% | [10]; at 3.7 µM 0% | [10]; [17] 3% | [10]; at 11.0 µM 0% | [10]; at 33.0 µM -1% | [10]; [18] 38% | [10]; at 50.0 µM 39.2% | [10]; at 100.0 µM 1% | [11]; at 1.2 µM -3% | [11]; at 3.7 µM -5% | [11]; [17] 6% | [11]; at 11.0 µM -1% | [11]; at 33.0 µM 4% | [11]; [18] 22% | [11]; at 50.0 µM 48.2% | [11]; at 100.0 µM -3% | [12]; at 1.2 µM 0% | [12]; at 3.7 µM 4% | [12]; at 11.0 µM 3% | [12]; at 33.0 µM 0% | [12]; at 100.0 µM 2% | [13]; [17] 1% | [13]; [18] 12% | [13]; at 50.0 µM 55.3% | [14]; at 1.2 µM -14% | [14]; at 3.7 µM -9% | [14]; at 11.0 µM -13% | [14]; at 33.0 µM -20% | [14]; at 100.0 µM -24% | [15]; [17] -21% | [15]; [18] 45% | [15]; at 50.0 µM 10.1% | [16]; at 1.2 µM -3% | [16]; at 3.7 µM -5% | [16]; [17] -7% | [16]; at 11.0 µM -4% | [16]; at 33.0 µM -6% | [16]; at 50.0 µM 31.8% | [16]; at 100.0 µM -7% | [1]; at 1.2 µM -4% | [1]; at 3.7 µM 2% | [1]; at 11.0 µM 4% | [1]; at 33.0 µM -1% | [1]; at 100.0 µM -2% | [2]; at 1.2 µM -2% | [2]; at 3.7 µM -1% | [2]; at 11.0 µM 0% | [2]; at 33.0 µM -2% | [2]; at 100.0 µM -3% | [3]; at 1.2 µM 3% | [3]; at 3.7 µM 7% | [3]; at 11.0 µM 7% | [3]; at 33.0 µM 6% | [3]; at 100.0 µM 4% | [4]; [17] 13% | [4]; [18] 14% | [4]; at 50.0 µM 59.9% | [5]; at 1.2 µM 9% | [5]; at 3.7 µM 10% | [5]; at 11.0 µM 19% | [5]; at 33.0 µM 19% | [5]; at 100.0 µM 15%

CC1=C(C)C(=O)C2=C(OCCO2)C1=O
active: [6]; at 100.0 µM 82% | [10]; [18] 87% | [10]; at 100.0 µM 88% | [12]; at 100.0 µM 71% | [3]; at 100.0 µM 88%
inactive: [6]; at 1.2 µM -6% | [6]; at 3.7 µM -8% | [6]; at 11.0 µM 1% | [6]; at 33.0 µM 23% | [7]; at 1.2 µM -4% | [7]; at 3.7 µM -5% | [7]; at 11.0 µM -5% | [7]; at 33.0 µM -4% | [7]; at 100.0 µM 17% | [8]; at 1.2 µM -3% | [8]; at 3.7 µM -3% | [8]; at 11.0 µM 5% | [8]; at 33.0 µM 10% | [8]; at 100.0 µM 46% | [9]; at 1.2 µM -8% | [9]; at 3.7 µM -2% | [9]; at 11.0 µM -2% | [9]; at 33.0 µM 3% | [9]; at 100.0 µM 43% | [10]; at 1.2 µM -3% | [10]; at 3.7 µM 0% | [10]; [17] -23% | [10]; at 11.0 µM 7% | [10]; at 33.0 µM 33% | [10]; at 50.0 µM 1% | [11]; at 1.2 µM -3% | [11]; at 3.7 µM -3% | [11]; [17] -8% | [11]; at 11.0 µM -5% | [11]; at 33.0 µM -1% | [11]; [18] 24% | [11]; at 50.0 µM -3.25% | [11]; at 100.0 µM 20% | [12]; at 1.2 µM -1% | [12]; at 3.7 µM -1% | [12]; at 11.0 µM 4% | [12]; at 33.0 µM 17% | [13]; [17] -10% | [13]; [18] 21% | [13]; at 50.0 µM 29.8% | [14]; at 1.2 µM 0% | [14]; at 3.7 µM -4% | [14]; at 11.0 µM 3% | [14]; at 33.0 µM 15% | [14]; at 100.0 µM 27% | [15]; [17] 3% | [15]; [18] 29% | [15]; at 50.0 µM 3.35% | [16]; at 1.2 µM 0% | [16]; at 3.7 µM 2% | [16]; [17] -22% | [16]; at 11.0 µM 9% | [16]; at 33.0 µM 18% | [16]; [18] 35% | [16]; at 50.0 µM 59.4% | [16]; at 100.0 µM 48% | [1]; at 1.2 µM -9% | [1]; at 3.7 µM -12% | [1]; at 11.0 µM -2% | [1]; at 33.0 µM -13% | [1]; at 100.0 µM -5% | [2]; at 1.2 µM -4% | [2]; at 3.7 µM -3% | [2]; at 11.0 µM 3% | [2]; at 33.0 µM 14% | [2]; at 100.0 µM 54% | [3]; at 1.2 µM -22% | [3]; at 3.7 µM 23% | [3]; at 11.0 µM -14% | [3]; at 33.0 µM 26% | [4]; [17] 4% | [4]; [18] 50% | [4]; at 50.0 µM 26% | [5]; at 1.2 µM -5% | [5]; at 3.7 µM -5% | [5]; at 11.0 µM -4% | [5]; at 33.0 µM 6% | [5]; at 100.0 µM 54%
